Bioassay records (PubChem)
This is a sample that favours compounds with a hit; in the whole collection about 3.6% have one here.
FBPA Giardia inh = Giardia lamblia aldolase inhibition; purified Giardia FBPA; Potency, µM (top dose mostly 59.6 µM), hits mostly inhibitors; 0.71% of 290,000 active; further: nearly all actives have a fitted effect of over 55% in size
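40 nM FBPA preincubated 10 min at RT with compound (up to 57.5 uM final), then substrate plus GAPDH/TPI/NAD/arsenate coupling and diaphorase/resazurin added. Fluorescence read after 20 min at RT, 525/598 nm.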
Sm TGR block = inhibitors of Schistosoma mansoni thioredoxin glutathione reductase; 3% of 360,000 active; Q962Y6; Potency, µM (doses to about 114 µM), most hits filed as inhibitors; purified TGR, DTNB reduction, TNB absorbance 405 nm; further: nearly all actives have a fitted effect of over 60% in size
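Kinetic colorimetric format: TGR-catalysed, NADPH-driven DTNB reduction monitored via TNB absorbance. Enzyme dispensed at 20 nM; compound exposure 15 min at room temperature before reaction start.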
AmpC no deterg = blocks E. coli AmpC beta-lactamase in detergent-free assay. P00811. AmpC nitrocefin hydrolysis, absorbance 480 nm, 0.0001% Triton. Potency, µM (highest dose often 57.1 µM), usual class: inhibitors. 0.52% of 330,000 active; further: nearly all actives have a fitted effect of over 20% in size
Target sequence (P00811 whole entry, looked up): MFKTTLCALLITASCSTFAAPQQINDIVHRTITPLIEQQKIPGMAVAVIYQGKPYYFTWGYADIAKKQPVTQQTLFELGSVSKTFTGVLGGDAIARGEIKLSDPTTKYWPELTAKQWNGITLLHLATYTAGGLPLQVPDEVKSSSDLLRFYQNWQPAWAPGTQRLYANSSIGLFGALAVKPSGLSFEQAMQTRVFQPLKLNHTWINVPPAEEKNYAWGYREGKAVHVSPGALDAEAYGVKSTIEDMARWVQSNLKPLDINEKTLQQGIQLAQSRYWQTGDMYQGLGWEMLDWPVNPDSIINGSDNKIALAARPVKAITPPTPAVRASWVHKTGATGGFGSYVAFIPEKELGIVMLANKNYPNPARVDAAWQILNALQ
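AmpC (5.3 nM in the dispensed reagent) in 20 mM phosphate pH 7.0 with 0.01% (detergent screen) or 0.0001% Triton X-100 was preincubated with compounds for 15 min at room temperature. Nitrocefin was then added from an 800 uM solution, and hydrolysis was followed at 480 nm.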
AmpC detergent = inhibitors of E. coli AmpC beta-lactamase with detergent | P00811 | Potency, µM (series often up to 114 µM), usual class: inhibitors | AmpC hydrolysis of nitrocefin, absorbance 480 nm, 0.01% Triton | 0.041% of 370,000 active; further: nearly all actives have a fitted effect of over 25% in size
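20 mM phosphate pH 7.0 + 0.01% (detergent screen) or 0.0001% Triton X-100; 5.3 nM AmpC reagent; cpd preinc 15 min RT; nitrocefin (800 uM stock) to start; A480 q20 s × 4 min; Activity was normalised to no-enzyme and no-compound control wells.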
Large screens that a line does not name were inactive. The call rests on the fitted dose curve; in most records, active means well fitted curve in the direction sought with a large enough effect; inconclusive means small, poorly fitted or top-dose-only effect, or another doubt; inactive means no such curve, though single readings can be large; an effect the other way counts as inactive or inconclusive.

CC1=C(C(=O)OC(C)C)C(c2cncc(-c3ccc(F)cc3)c2)C(C#N)=C(N)O1 (stereo unspecified)	FBPA Giardia inh inconclusive
COC(=O)c1ccc(OC(=O)c2cccnc2)cc1	none
Cc1cc(C(N)=O)c2cc(Br)ccc2n1	none
COc1ccc(C(=O)NCC(c2ccco2)S(=O)(=O)c2cccs2)cc1OC (stereo unspecified)	Sm TGR block 1.3µM (no result: FBPA Giardia inh, AmpC no deterg)
CS(=O)(=O)c1nc(-c2cccs2)cc(C(F)(F)F)n1	Sm TGR block 7.9µM
O=S(=O)(NCCc1ccccc1)c1ccccc1Br	none (no result: Sm TGR block, AmpC no deterg, AmpC detergent)
COc1cccc(-c2nc(CS(=O)(=O)CC(=O)Nc3cc(OC)ccc3OC)c(C)o2)c1	Sm TGR block 50µM
Cc1cc(Nc2ccccc2)nc2cc(O)ccc12	none
O=C(O)c1ccc(N2C(=O)CC(N3CCN(c4ccc(Cl)cc4)CC3)C2=O)cc1 (stereo unspecified)	Sm TGR block inconclusive
Cc1cc(NC(=O)CSc2nc(-c3cccs3)cc(C(F)(F)F)n2)no1	AmpC detergent inconclusive
O=C(O)C1C2C=CC3(CN(Cc4ccco4)C(=O)C13)O2 (stereo unspecified)	Sm TGR block inconclusive
CCc1ccc(C(=O)COC(=O)c2cncc(Br)c2)cc1	none
COc1ccc(NC(=O)c2cc(-c3ccco3)nc3ccccc23)cc1S(=O)(=O)N1CCOCC1	FBPA Giardia inh inconclusive, Sm TGR block 7.9µM
CCOc1ccc(OCCN2CCCCC2)cc1	AmpC detergent inconclusive
COc1ccc(N=C2SC(CC(=O)Nc3ccccc3OC)C(=O)N2Cc2ccco2)cc1 (stereo unspecified)	Sm TGR block 50µM
O=C(COC(=O)c1cc(-c2ccco2)nc2ccccc12)NCc1ccc2c(c1)OCO2	Sm TGR block 8.9µM, AmpC detergent inconclusive
COc1ccc(N2CCN(C(=O)Nc3ccccc3C)CC2)cc1	none
CN(C)c1cc[n+](CC(=O)Nc2ccc([N+](=O)[O-])cc2Cl)cc1	none
O=S(=O)(c1ccccc1)c1nc(-c2ccco2)oc1NCCCN1CCOCC1	Sm TGR block 28.2µM
CCOc1ccc(NC(=O)c2cnccn2)cc1	Sm TGR block 89µM
Cc1ccc(C)c(S(=O)(=O)Nc2ccccc2C(=O)Nc2ccc(S(=O)(=O)Nc3ncccn3)cc2)c1	AmpC no deterg 15.8µM
Cc1oc2ccc(NS(=O)(=O)c3cccc4cccnc34)cc2c1C(=O)OC(C)C	none
CN(C)c1nnnn1-c1ccccc1Oc1ncc(C(F)(F)F)cc1Cl	FBPA Giardia inh inconclusive
O=C(Cn1cnc2ccccc2c1=O)NC1CCS(=O)(=O)C1 (stereo unspecified)	none (no result: FBPA Giardia inh)
C=CCn1c(SC(F)F)nc2scc(-c3ccco3)c2c1=O	Sm TGR block 50.1µM, AmpC detergent inconclusive
CCOc1ccc(S(=O)(=O)NCCCN2CCCC2=O)cc1	none (no result: Sm TGR block)
c1ccn2cc(-c3ccc4c(c3)OCO4)cc2c1	Sm TGR block 44.7µM
CC(OC(=O)c1ccccc1C(=O)N(C)c1ccccc1)C(=O)Nc1ccc(C(N)=O)cc1 (stereo unspecified)	none (no result: FBPA Giardia inh)
COC(=O)c1ccccc1NC(=S)NC(=O)c1ccc(C)cc1	Sm TGR block 11µM
CN1C(=O)CC(N2CCC(C(N)=O)CC2)C1=O (stereo unspecified)	none
O=C(COC(=O)C1CC(=O)N(Cc2ccco2)C1)c1ccc(OC(=O)c2ccco2)cc1 (stereo unspecified)	Sm TGR block 11µM, AmpC detergent inconclusive
O=C(CSc1nccc(=O)[nH]1)N1N=C2/C(=C/c3ccco3)CCCC2C1c1ccco1 (stereo unspecified)	Sm TGR block 22µM
Cc1ccc(N2C(=O)C3C4C=CC(CNC(=S)Nc5ccc(Cl)cc5)(O4)C3C2=O)cc1 (stereo unspecified)	Sm TGR block 7.1µM
O=C(NCC(c1ccco1)N1CCOCC1)c1ccc(F)c(F)c1 (stereo unspecified)	Sm TGR block inconclusive (no result: FBPA Giardia inh)
Cc1ccc(-c2cc[n+](Cc3ccccc3)cc2)cc1	none
Cc1ccc(S(=O)(=O)CCC(=O)c2ccc(F)cc2)cc1	none
C[C@@H]1CN([C@H](C)CO)C(=O)Cc2cc(NC(=O)Nc3ccccc3)ccc2O[C@@H]1CN(C)Cc1ccc2c(c1)OCO2	none (no result: FBPA Giardia inh, Sm TGR block, AmpC detergent)
O=C1CC(C(=O)N2CCC(N3CCC(C(=O)NC4CC4)CC3)CC2)c2ccccc21 (stereo unspecified)	Sm TGR block 40µM
